Source: PubChem BioAssay
Values joined by “and” are separate entries in the source; they are usually repeats but may differ in a detail not shown here. Equal values may be shown once. Inconclusive results are not listed. Active and inactive are the calls of the source.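 The calls were made as follows, unless noted: active = normalized viability below 100% at a tested concentration; inactive = the rest.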

Experiments:
[1] = modulation of C. elegans fzo-1 (AID 1259413; call rule not given here;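 also: fzo-1 mutant C. elegans worms in liquid wells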); details: C. elegans fzo-1 modulator screen, mean read-out; stronger effect = higher value
[2] = EMT-state selective cytotoxicity in co-culture – imaging, PC-3E GFP, TEM4-18 mCherry, primary screen (AID 1345086;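 active = compounds killing one labelled cell type while sparing the other, by normalised counts and ratio limits, not self-fluorescent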;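 as to all read-outs here: cells exposed to compound for 72 h before imaging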;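 as to red/green cell ratio (normalised): normalised mesenchymal count divided by normalised epithelial count so high means epithelial killing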); details: PC-3E GFP / TEM4-18 mCherry co-culture, imaging cell counts, at 1 µM; for red/green cell ratio (normalised): actives lie on both sides, counts scaled to control wells, 1 = unselective
[3] = test system: Aerobactin synthetase IucA (Klebsiella pneumoniae); assay: inhibition of K. pneumoniae IucA enzyme – biochemical, Tocris library, absorbance (AID 1345561; call rule not given here;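 also: 100% = enzyme without compound and 0% = no enzyme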); details: purified IucA enzyme assay, absorbance (OD) read-out; stronger effect = lower value;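 tested at 8 µM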
[4] = viability loss in pontine glioma line – cell-based, SU-DIPG-XVII, MIPE5.0, CellTiter-Glo, qHTS, dose response (AID 1347060; cut-off not given, nearly all actives have AC50 up to about 26 µM); details: CellTiter-Glo ATP luminescence
[5] = viability loss in pontine glioma line – cell-based, SU-DIPG-XIII, MIPE4.0, CellTiter-Glo, qHTS, dose response (AID 1347061; cut-off not given, nearly all actives have AC50 up to about 37 µM;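 also: cells exposed to compound for 48 hours before readout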); details: CellTiter-Glo ATP luminescence
[6] = viability loss in pontine glioma line – cell-based, SU-DIPG-IV, MIPE4.0, CellTiter-Glo, qHTS, dose response (AID 1347063; cut-off not given, nearly all actives have AC50 up to about 30 µM;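 also: compound exposure lasted 48 hours before the viability readout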); details: CellTiter-Glo ATP luminescence
[7] = viability loss in pontine glioma line – cell-based, SU-DIPG-XXV, MIPE5.0, CellTiter-Glo, qHTS, dose response (AID 1347065; cut-off not given, nearly all actives have AC50 up to about 26 µM;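 also: cells exposed to compound for 48 hours before ATP readout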); details: CellTiter-Glo ATP luminescence
[8] = growth inhibition of DIPG cells – cell-based, MIPE4.0 library, CellTiter-Glo luminescence, qHTS (AID 1347066; cut-off not given, nearly all actives have AC50 up to about 30 µM;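 also: cells exposed to compound for 48 hours before readout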); details: SU-DIPG-VI viability, CellTiter-Glo ATP luminescence
[9] = growth inhibition of DIPG cells – cell-based, MIPE5.0 library, qHTS (AID 1347068; cut-off not given, nearly all actives have IC50 up to about 30 µM); details: SU-DIPG-XXV viability
[10] = MELAS cybrid and Rieske KO viability enhancers – cell-based, MELAS cybrids, Rieske KO mouse fibroblasts, CellTiter-Glo, primary screen (AID 1508586;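 active = mean z-score across replicates of 1.96 or higher in either the MELAS or the Rieske mutant cell line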;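 also: z relative to plate mean and SD of compound and empty wells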); details: low glucose
[11] = viability loss in pontine glioma line – cell-based, JHH-DIPG-1, MIPE4.0, CellTiter-Glo, qHTS, dose response (AID 1347062; cut-off not given, nearly all actives have AC50 up to about 27 µM;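 as to AC50: cells exposed to compound for two days before readout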); details: JHH-DIPG-1 viability, CellTiter-Glo ATP luminescence
[12] = viability loss with induced miR-34 in A549 – imaging, A549 dox-inducible miR-34, nuclei and caspase counts, primary screen (AID 1347080;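 active = compounds whose cell count with miR-34 switched on is under 0.7 times the count with it off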); details: A549 miR-34 inducible, Hoechst nuclei count, 48 h
[13] = JHH-DIPG-1 glioma cell viability, MIPE5.0 library, CellTiter-Glo luminescence, qHTS (AID 1347067; cut-off not given, nearly all actives have AC50 up to about 26 µM;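 also: cells exposed to compound for 48 hours before readout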); details: JHH-DIPG-1 glioma viability, CellTiter-Glo ATP luminescence
[14] = viability loss in pontine glioma line – cell-based, SU-DIPG-XIII, MIPE5.0, CellTiter-Glo, qHTS, dose response (AID 1347064; cut-off not given, nearly all actives have AC50 up to about 23 µM); details: CellTiter-Glo ATP luminescence
[15] = blockers of cellular phospholipid synthesis – cell-based, LOPAC library, screen 4, primary screen (AID 1347384; call rule not given here); details: animal cells, phospholipid biosynthesis inhibition screen; at 10 µM
[16] = compounds altering HSF1 focus formation in cells – imaging, Selleck Cancer Library (AID 1347162; in the data active = plate-normalised HSF1 focus index below about 0.46); details: human cells, HSF1 nuclear foci imaging, at 10 µM; SSMD: measured here: HSF1 foci SSMD mean; cell count: measured here: cell number; plate-normalised HSF1 focus index: stronger effect = lower value
[17] = drug combination growth inhibition, ovarian cancer – cell-based, oncology-focused library, rucaparib conditional, profiling panel (AID 1508598); details: patient-derived ovarian cancer cells, CellTiter-Glo viability, 144 h, stronger effect = lower value
[18] = measured here: epithelial PC-3E GFP cell survival
[19] = measured here: mesenchymal TEM4-18 mCherry cell survival
[20] = MELAS cybrid survival, CellTiter-Glo 48 h, stronger effect = higher value
[21] = Rieske KO mouse fibroblast survival, CellTiter-Glo 72 h
[22] = measured here: total cells with miR-34 induction, stronger effect = lower value
[23] = stronger effect = lower value, cell number ratio, induced over uninduced
[24] = measured here: relative caspase fold change +Dox/-Dox
[25] = measured here: total cells without miR-34 induction
[26] = at 0.000305 µM, OCI-C5x cells, with rucaparib 10 µM, 100% = cells with rucaparib alone
[27] = at 0.000305 µM, OCI-C5x cells, without rucaparib
[28] = at 0.000305 µM, OCI-P5x cells, with rucaparib 20 µM, 100% = cells with rucaparib alone
[29] = at 0.000305 µM, OCI-P5x cells, without rucaparib
[30] = at 0.00122 µM, OCI-C5x cells, with rucaparib 10 µM, 100% = cells with rucaparib alone
[31] = at 0.00122 µM, OCI-C5x cells, without rucaparib
[32] = at 0.00122 µM, OCI-P5x cells, with rucaparib 20 µM, 100% = cells with rucaparib alone
[33] = at 0.00122 µM, OCI-P5x cells, without rucaparib
[34] = at 0.00488 µM, OCI-C5x cells, with rucaparib 10 µM, 100% = cells with rucaparib alone
[35] = at 0.00488 µM, OCI-C5x cells, without rucaparib
[36] = at 0.00488 µM, OCI-P5x cells, with rucaparib 20 µM, 100% = cells with rucaparib alone
[37] = at 0.00488 µM, OCI-P5x cells, without rucaparib
[38] = at 0.0195 µM, OCI-C5x cells, with rucaparib 10 µM, 100% = cells with rucaparib alone

O=C(NCCO[N+](=O)[O-])c1cccnc1
-0.979 and 0.348 and 0.117: z-score [10, 21]
inactive: mean signal [1] 264 | red/green cell ratio (normalised) [2] 0.94 | remaining activity [3] 106% | outcome [4] | outcome [5] | outcome [6] | outcome [7] | outcome [8] | outcome [9] | z-score [10, 20] -0.335 and 0.466 and -0.214
1.18: normalised cell number [2, 18]
1.11: normalised cell number [2, 19]

COC(=O)C1=C(C)NC(C)=C(C(=O)OC(C)C)C1c1cccc2nonc12 (stereo not given)
1.22 and 0.935: z-score [10, 21]
1.04: normalised cell number [2, 19]
inactive: mean signal [1] 273 | red/green cell ratio (normalised) [2] 1.19 | remaining activity [3] 109% | outcome [11] | outcome [6] | outcome [8] | z-score [10, 20] -0.382 and 0.324
7780 and 7900 and 7270: cell count [12, 22]
0.87: normalised cell number [2, 18]

CNS(=O)(=O)Cc1ccc2[nH]cc(CCN(C)C)c2c1
inactive: mean signal [1] 224 | red/green cell ratio (normalised) [2] 1.17 | remaining activity [3] 127% | outcome [5] | outcome [11] | outcome [6] | outcome [8] | z-score [10, 20] -0.261 and 0.654 and -0.798
-0.042 and 0.351 and -0.245: z-score [10, 21]
1.25: normalised cell number [2, 19]
1.07: normalised cell number [2, 18]

COc1cc2nc(N3CCN(C(=O)C4CCCO4)CC3)nc(N)c2cc1OC (stereo not given)
inactive: mean signal [1] 236 | red/green cell ratio (normalised) [2] 0.95 | remaining activity [3] 115% | outcome [5] | outcome [11] | outcome [6] | outcome [8] | z-score [10, 20] -0.37 and 0.933 and -0.482
0.99: normalised cell number [2, 18]
0.344 and 0.726 and -1.05: z-score [10, 21]
0.94: normalised cell number [2, 19]

Nc1nc(N)nc(-c2cc(Cl)ccc2Cl)n1
1.09: normalised cell number [2, 19]
0.166 and -0.512 and 0.352: z-score [10, 21]
inactive: mean signal [1] 297 | red/green cell ratio (normalised) [2] 1.01 | remaining activity [3] 103% | outcome [4] | outcome [5] | outcome [11] | outcome [8] | outcome [13] | outcome [9] | z-score [10, 20] -0.19 and -0.868 and 0.283
1.08: normalised cell number [2, 18]

CCCN[C@H]1CCc2nc(N)sc2C1
inactive: mean signal [1] 239 | red/green cell ratio (normalised) [2] 0.69 | outcome [4] | outcome [5] | outcome [11] | outcome [14] | outcome [7] | outcome [8] | outcome [13] | outcome [9] | fold change [12, 23] 0.926 and 0.917 | outcome [15] | z-score [10, 20] 0.752 and 0.407
1.3: normalised cell number [2, 18]
8570 and 10600: cell count [12, 25]
7940 and 9730: cell count [12, 22]
0.13 and -0.361: z-score [10, 21]
0.89: normalised cell number [2, 19]
0.996 and 1.3: fold change [12, 24]

CC(c1cc2ccccc2s1)N(O)C(N)=O (stereo not given)
inactive: mean signal [1] 255 | red/green cell ratio (normalised) [2] 0.83 | outcome [5] | outcome [11] | outcome [6] | outcome [8] | plate-normalised HSF1 focus index [16] 1.14 | z-score [10, 20] -0.393 and -0.528 and -0.827 | viability [17, 26] 111% | viability [17, 27] 124% | viability [17, 31] 121% | viability [17, 34] 128% | viability [17, 35] 122% | viability [17, 38] 119% | viability ([17]; at 0.0195 µM, OCI-C5x cells, without rucaparib) 125% | viability ([17]; at 0.0781 µM, OCI-C5x cells, with rucaparib 10 µM, 100% = cells with rucaparib alone) 103% | viability ([17]; at 0.0781 µM, OCI-C5x cells, without rucaparib) 125% | viability ([17]; at 0.0781 µM, OCI-P5x cells, without rucaparib) 118% | viability ([17]; at 0.313 µM, OCI-C5x cells, with rucaparib 10 µM, 100% = cells with rucaparib alone) 113% | viability ([17]; at 0.313 µM, OCI-C5x cells, without rucaparib) 121% | viability ([17]; at 0.313 µM, OCI-P5x cells, with rucaparib 20 µM, 100% = cells with rucaparib alone) 115% | viability ([17]; at 0.313 µM, OCI-P5x cells, without rucaparib) 123% | viability ([17]; at 1.25 µM, OCI-C5x cells, with rucaparib 10 µM, 100% = cells with rucaparib alone) 109% | viability ([17]; at 1.25 µM, OCI-C5x cells, without rucaparib) 124% | viability ([17]; at 1.25 µM, OCI-P5x cells, with rucaparib 20 µM, 100% = cells with rucaparib alone) 106% | viability ([17]; at 1.25 µM, OCI-P5x cells, without rucaparib) 124% | viability ([17]; at 5 µM, OCI-C5x cells, with rucaparib 10 µM, 100% = cells with rucaparib alone) 113% | viability ([17]; at 5 µM, OCI-C5x cells, without rucaparib) 129% | viability ([17]; at 5 µM, OCI-P5x cells, with rucaparib 20 µM, 100% = cells with rucaparib alone) 105% | viability ([17]; at 5 µM, OCI-P5x cells, without rucaparib) 116%
0.713 and 0.986 and 1.26: z-score [10, 21]
2.48: SSMD [16]
active: viability [17, 28] 77.5% | viability [17, 29] 83.5% | viability [17, 30] 98.9% | viability [17, 32] 61% | viability [17, 33] 79.9% | viability [17, 36] 48.8% | viability [17, 37] 63.4% | viability ([17]; at 0.0195 µM, OCI-P5x cells, with rucaparib 20 µM, 100% = cells with rucaparib alone) 47.6% | viability ([17]; at 0.0195 µM, OCI-P5x cells, without rucaparib) 63.9% | viability ([17]; at 0.0781 µM, OCI-P5x cells, with rucaparib 20 µM, 100% = cells with rucaparib alone) 97.3%
1.22: normalised cell number [2, 18]
7010: cell count [16]
1.01: normalised cell number [2, 19]

COc1ccc(CC2c3cc(OC)c(OC)cc3CC[N+]2(C)CCC(=O)OCCCCCOC(=O)CC[N+]2(C)CCc3cc(OC)c(OC)cc3C2Cc2ccc(OC)c(OC)c2)cc1OC (stereo not given)
-0.336 and -0.215 and -0.301: z-score [10, 21]
inactive: mean signal [1] 250 | red/green cell ratio (normalised) [2] 0.8 | outcome [4] | outcome [5] | outcome [11] | outcome [6] | outcome [9] | z-score [10, 20] -0.594 and -1.25 and -0.066
0.94: normalised cell number [2, 19]
1.18: normalised cell number [2, 18]

CCCc1nc(C)c2c(=O)[nH]c(-c3cc(S(=O)(=O)N4CCN(CC)CC4)ccc3OCC)nn12
1.1: normalised cell number [2, 18]
1.03: normalised cell number [2, 19]
inactive: mean signal [1] 298 | red/green cell ratio (normalised) [2] 0.94 | outcome [4] | outcome [14] | outcome [7] | outcome [13] | outcome [9] | z-score [10, 20] -0.282 and 1.61 and 1.47
-1.38 and 1.33 and 1.06: z-score [10, 21]
active: AC50 [5] 13.2 µM | AC50 [11] 18.7 µM | AC50 [6] 4.18 µM | AC50 [8] 8.33 µM

Cc1cccc(C)c1NC(=O)C(C)N (stereo not given)
10300 and 9450 and 9090: cell count [12, 22]
0.88: normalised cell number [2, 19]
inactive: mean signal [1] 270 | red/green cell ratio (normalised) [2] 0.66 | fold change [12, 23] 0.975 and 0.939 and 0.865 | outcome [15] | z-score [10, 20] 0.748
0.988 and 0.663 and 1.75: fold change [12, 24]
0.421: z-score [10, 21]
10600 and 10100 and 10500: cell count [12, 25]
1.32: normalised cell number [2, 18]

COc1ccccc1OCC(O)CN1CCN(CC(=O)Nc2c(C)cccc2C)CC1 (stereo not given)
inactive: mean signal [1] 263 | red/green cell ratio (normalised) [2] 0.78 | outcome [4] | outcome [5] | outcome [11] | outcome [6] | outcome [14] | outcome [7] | outcome [8] | outcome [13] | outcome [9] | plate-normalised HSF1 focus index [16] 1.14 | outcome [15] | viability [17, 26] 108% | viability [17, 27] 113% | viability [17, 28] 102% | viability [17, 29] 108% | viability [17, 30] 114% | viability [17, 31] 124% | viability [17, 33] 106% | viability [17, 34] 115% | viability [17, 35] 113% | viability [17, 37] 109% | viability [17, 38] 106%
7450: cell count [16]
2.29: SSMD [16]
active: viability [17, 32] 96% | viability [17, 36] 93.5%
0.96: normalised cell number [2, 19]
1.24: normalised cell number [2, 18]
